Out of some 46,000 compounds screened, about 60 (0.1%) were called active. Inconclusive results (about 3%) are left out. The full list was thinned out, with actives kept by preference. Values without a mark were called inactive. Calls come from the whole dose curve; as a rule, active = well fitted inhibition curve with a large enough effect; inconclusive = small, poorly fitted or top-dose-only effect; inactive = no such curve, though single readings can be large or run the other way.
Experiment: Primary qHTS assay for Inhibitors of ovarian cancer metastasis using an organotypic tumor microenvironment (TME) model.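 For Potency: count of GFP cancer cells still attached after washing and fixation.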 Note: nearly all actives have a fitted effect of over 65% in size.
Conditions: SKOV3ip1-GFP adhesion/invasion on 3D omental model, fluorescence; series mostly up to 45.8 µM; activity change, negative = inhibition: at the top concentration
Description: PI: Ernst Lengyel MD., Ph.D. Department of Obstetrics and Gynecology, Section of Gynecologic Oncology University of Chicago Medicine, Chicago, Illinois. The tumor microenvironment (TME) is a key determinant of metastatic efficiency. We performed a quantitative high-throughput screen (qHTS) of diverse medicinal chemistry tractable scaffolds (44,420 compounds) and pharmacologically active small molecules (386 compounds) using a layered organotypic, robust assay representing the ovarian cancer metastatic TME. This 3D model contains primary human mesothelial cells, fibroblasts, and extracellular matrix, to which fluorescently labeled ovarian cancer cells are added. Initially, 100 compounds inhibiting ovarian cancer adhesion/invasion to the 3D model in a dose-dependent manner were identified. Of those, eight compounds were confirmed active in five high-grade serous ovarian cancer cell lines and were further validated in secondary in vitro and in vivo biological assays. […] Specifically, NCGC00117362 and PP-121 inhibited ovarian cancer adhesion, invasion, and proliferation, whereas milciclib inhibited ovarian cancer invasion and proliferation. […] To evaluate the clinical potential of NCGC00117362, structure - activity relationship studies were performed. […] The three compounds identified have promise as therapeutics for prevention and treatment of ovarian cancer metastasis.
PROTOCOL TABLE (as described by Inglese J, Shamu CE and Guy RK. 2007) SEQUENCE No. (e.g., 1, 2, 3, etc.); […] (e.g., Cells, Incubation, Reagent, etc.); VALUE; DESCRIPTION. 1; Cells; 4 uL; primary human omental fibroblast, black, clear bottom, low base, 1536-well Aurora assay plate. 2; Incubation; 48 hr; 37C. 3; Cells; 3 uL; 1,200 SKOV3ip1-GFP cells. 4; Compounds; 23nL; acoustic dispenser. 5; Incubation; 2 hr; room temperature. 6; Incubation; 16 hr; 37C. 7; Wash; 5 uL; 1x PBS. 8; Fixing; 5 uL; 4% paraformaldehyde (PFA). 9; Incubation; 15 min; room temperature 10; Wash, 5 uL; 1x PBS. 11; Detection; Fluorescence, excitation filter 488 nm, emission filter 509 nm. NOTES (numbers refer to Sequence numbers above) 1. For the 1,536-well format, 40 primary human omental fibroblasts and 400 mesothelial cells were seeded with 0.02 µg fibronectin and 0.02 µg collagen type I in 4 µL of growth media (2.3 mm2; Supplementary Fig. S1A). 2. Assay plates were incubated for 48 hours at 37 C. 3. After incubation, 1,200 SKOV3ip1-GFP were seeded in 3 µL of serum-free media (growth media minus FBS) on top of primary human omental cells. 4. Compounds or controls were added to each well immediately after the addition of the cancer cells. Compounds were screened in four doses (0.36-46 µmol/L), and the plates contained the positive control (Tomatine) in eight doses (0.035-75 µmol/L) and DMSO (equal volume controls) 5 - 6. The plates were incubated at room temperature for 2 hours and then at 37 degrees C for 16 hours. 7 - 10. Following incubation, the media were aspirated and each well washed with PBS (5 µL) and then fixed with 4% paraformaldehyde (PFA; 5 µL). After 15 minutes, the PFA solution was aspirated, PBS (5 µL) was added. 11. The number of GFP-labeled cells analyzed using a fluorescent cytometer TTP LabTech Acumen eX3 using 488 nm excitation filter and 509 nm emission filter. Data was normalized to the DMSO treated for negative and Tomatine treated wells for positive control. REFERENCES: Inglese J, Shamu CE and Guy RK, Reporting data from high throughput screening of small molecule libraries, Nature Chemical Biology, 2007, 3(8): 438-441. doi.org/10.1038/nchembio0807-438. Yasgar A, Shinn P, Jadhav A, Auld DS, Michael S, Zheng W, Austin CP, Inglese J and Simeonov A, Compound Management for Quantitative High-Throughput Screening. J. Assoc. Lab. Auto., 2008, 13: 79-89. doi: 10.1016/j.jala.2007.12.004.
Potency is the fitted concentration of half-maximal effect.

Row | Structure (SMILES) | activity change, negative = inhibition [%] | outcome | Potency
1 | COc1ccc(NC(=O)COCc2cc(-c3ccco3)on2)cc1 | -4.51 |  | 
2 | COc1ccc2c(C)c(CCC(=O)NCc3ccc(OC)c(OC)c3)c(=O)oc2c1 | -0.405 |  | 
3 | CCc1ccc(S(=O)(=O)c2nnn3c2nc(NCc2ccccc2OC)c2cc(Cl)ccc23)cc1 | 0.872 |  | 
4 | COc1cccc(CNC(=O)CN2C(=O)CCc3cc(S(=O)(=O)N4CCOCC4)ccc32)c1 | 0.82 |  | 
5 | COc1cccc(C(=O)NC2=NC(c3ccc(N(C)C)cc3)CC(=O)N2)c1 (stereo not given) | 3.44 |  | 
6 | Cc1ccc(CNS(=O)(=O)c2ccc(C(=O)N(C)C)s2)cc1 |  | inactive | 
7 | CCOc1ccc(-c2nonc2NC(=O)c2oc3ccc(C)cc3c2C)cc1OCC | -20.8 |  | 
8 | COc1ccc(-c2[nH]c3c(c2-c2c(-n4cccc4)n(C)c(=O)n(C)c2=O)c(=O)n(C)c(=O)n3C)cc1 | 6.37 |  | 
9 | CCCN1CCN(CCCNC(=O)Cn2nc(CC)n3c(cc4occc43)c2=O)CC1 | 0.82 |  | 
10 | CCOc1cc(C2C(C(=O)OC)=C(C)NC3=C2C(=O)c2ccccc23)ccc1O (stereo not given) | -5.14 |  | 
11 | Cc1ccc(NC(=O)c2nc(S(=O)(=O)Cc3cccc(C)c3)ncc2Cl)cc1 |  |  | 3.16 µM (active)
12 | Cc1ccc(C)c(CNC(=O)c2cc3ccccn3n2)c1 |  | inactive | 
13 | COc1ccc(CNC(=O)CSc2nc3ccccc3nc2Cc2ccccc2)cc1 | -20.8 |  | 
14 | O=C(Nc1ccc(OC(F)(F)F)cc1)c1cc2c(=O)n3ccccc3nc2s1 | 6.53 |  | 
15 | CSc1ccc(CCNC(=O)c2cnn(-c3ccccc3)c2-n2cccc2)cc1 |  | inactive | 
16 | COc1cc(OC)cc(C(=O)Nc2cc3nn(-c4ccccc4)nc3cc2Cl)c1 | -12.1 |  | 
17 | N#Cc1nc(/C=C/c2ccc(F)cc2)oc1NCc1ccc(F)cc1 |  | inactive | 
18 | COc1ccccc1CNC(=O)C(=O)NCC(c1ccco1)S(=O)(=O)c1ccc(F)cc1 (stereo not given) | 1.95 |  | 
19 | Cn1c(=O)c2c(n3c4ccccc4nc13)NC(=O)CC2c1cccc(Cl)c1 (stereo not given) | -3.87 |  | 
20 | Cc1ccc(Cn2c(CNC(=O)Cc3cccc(C)c3)nc3cccnc32)cc1 | -12.9 |  | 
21 | COc1cc(Cl)c(NC(=O)C(NS(=O)(=O)c2cccs2)C(C)C)c(OC)c1 (stereo not given) | 6.82 |  | 
22 | CCOc1ccccc1N(C)C(=O)c1cc2c(s1)-c1ccccc1OC2 | 7.01 |  | 
23 | CC(C)(C)OC(=O)N1CCC(c2c(C(=O)N3CCN(c4cccc(Cl)c4)CC3)cnn2-c2cccc(Cl)c2)CC1 | 14.1 |  | 

Row | Structure (SMILES) | activity change, negative = inhibition [%] | outcome | Potency
24 | Cc1ccc2c(c1)N(C(=O)Nc1ccc(Br)cc1F)CCO2 |  | inactive | 
25 | CC1=C(C(=O)OCc2ccc(C)cc2)C(c2ccccc2Cl)CC(=O)N1 (stereo not given) |  | inactive | 
26 | O=C(Nc1ccc(-c2nc3cc(NC(=O)c4ccccc4Cl)ccc3o2)cc1)c1ccccc1Cl | -29.1 |  | 
27 | COc1ccc(-c2cn3c(n2)sc2cc(C(=O)Nc4ccc(F)cc4)ccc23)cc1 | 5.93 |  | 
28 | Cc1ccccc1CNC(=O)c1ccc(NC(=O)N2CCCCc3ccccc32)cc1 | -3.35 |  | 
29 | CC1CCCCN1CC(=O)N1CCCc2c1c(=O)oc1ccc(OCc3ccccc3)cc21 (stereo not given) | 1.88 |  | 
30 | CCOC(=O)c1c(N)n(-c2cccc(C)c2C)c2nc3ccccc3nc12 | -16 |  | 
31 | CSc1ccc(NC(=O)Cn2nnnc2-c2ccccc2F)cc1 | -8.04 |  | 
32 | COc1ccccc1CNC(=O)CS(=O)(=O)c1cccc2nsnc12 | -9.2 |  | 
33 | Cc1ccc2c(=O)c(C(=O)c3ccc(F)cc3)cn(CC(=O)NC3CCCCC3)c2n1 | 6.33 |  | 
34 | Cc1ccc(Cl)cc1NC(=O)NC1COc2ccccc2C1 (stereo not given) |  | inactive | 
35 | Cc1cccc(CCNC(=O)c2ccc3c(c2)nc2n3CCC(C)C2)c1 (stereo not given) |  | inactive | 
36 | CCCCOc1ccc(CNC(=O)c2ccc3c(c2)N(C)C(=O)C2CCCCN32)cc1 (stereo not given) |  | inactive | 
37 | Cc1cccc(N2CCN(S(=O)(=O)c3ccc4[nH]c5c(c4c3)CCCCC5)CC2)c1C | -7.22 |  | 
38 | Cc1cccc(S(=O)(=O)c2cn(Cc3ccccc3)c3cc(N4CCOCC4)c(F)cc3c2=O)c1 |  | inactive | 
39 | CCc1ccccc1NC(=O)c1cnn(-c2ccc(F)cc2)c1C1CCNCC1 | 1.55 |  | 
40 | CC=CC[C@@H](C)C(=O)[C@H]1C(=O)N[C@@H](C(C)C)C(=O)N(C)CC(=O)N(C)[C@@H](CC(C)C)C(=O)N[C@@H](C(C)C)C(=O)N(C)[C@@H](CC(C)C)C(=O)N[C@@H](C)C(=O)N[C@H](C)C(=O)N(C)[C@@H](CC(C)C)C(=O)N(C)[C@@H](CC(C)C)C(=O)N(C)[C@@H](C(C)C)C(=O)N1C | -11.6 |  | 
41 | CO[C@H]1C[C@@H]2CC[C@@H](C)[C@@](O)(O2)C(=O)C(=O)N2CCCC[C@@H]2C(=O)O[C@H]([C@@H](C)C[C@@H]2CC[C@H](O)[C@H](OC)C2)CC(=O)[C@H](C)C=C(C)[C@@H](O)[C@@H](OC)C(=O)[C@H](C)C[C@H](C)C=CC=CC=C1C | 33.7 |  | 
42 | CON=C(C(=O)N[C@@H]1C(=O)N2C(C(=O)OCOC(=O)C(C)(C)C)=C(C=Cc3scnc3C)CS[C@H]12)c1csc(N)n1 | 25.4 |  | 
43 | CCOc1ccc(NC(=O)c2c(NC(=O)Cc3ccccc3)sc3c2CCCCC3)cc1 |  | inactive | 
44 | Cc1c(Cl)cccc1NC(=O)C1CCCN(c2ncnc3onc(C)c23)C1 (stereo not given) | -1.22 |  | 
45 | Cc1ccc(S(=O)(=O)N2CCC(C(=O)Nc3cc(C)ccc3C)CC2)cc1 | -6.77 |  | 

From PubChem BioAssay AID1963576 (National Center for Advancing Translational Sciences (NCATS), 2024)
